According to PubChem BioAssay AID1345085 (National Center for Advancing Translational Sciences (NCATS), 2018):
Records with an inconclusive call do not appear. A number with no mark means an inactive call. Active and inactive are the calls of the source. Calls come from the whole dose curve; as a rule, active = well fitted cell-killing curve with a large enough effect; inconclusive = small, poorly fitted or top-dose-only effect, or effect the other way; inactive = no such curve, though single readings can be large or run the other way.

Test system: SKOV3
Experiment: Confirmatory qHTS for gynecologic anti-cancer compounds from libraries of approved drugs and bioactive compounds; note: nearly all actives have a fitted effect of over 55% in size
Details: gynecologic cancer cell panel viability, ATPlite luminescence, 48 h; series mostly up to 57.6 µM; activity change, negative = viability loss: at the top concentration
How it was run: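 1,000 cells/well; 16 h pre-incubation 37 C, 5% CO2; pin-transferred cpd in DMSO, 11 conc (1:3), 57.5 uM–0.977 nM; 48 h; ATPlite, 15 min RT; luminescence → IC50.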
% is set by controls: 0 for no effect and ±100 for the full control effect; potency is the fitted concentration of half-maximal effect.

Structure (SMILES)	activity change, negative = viability loss	Potency
O=C(O)c1ccc(Nc2ncc3c(n2)-c2ccc(Cl)cc2C(c2c(F)cccc2F)=NC3)cc1	-12.6%	
Nc1ccccc1NC(=O)c1ccc(CNC(=O)OCc2cccnc2)cc1		2.17 µM (active)
O=C(NOCC1CC1)c1ccc(F)c(F)c1Nc1ccc(I)cc1Cl	-4.7%	
Cc1cc(Nc2nc(N[C@@H](C)c3ccc(F)cc3)c(C#N)cc2F)n[nH]1		7.69 µM (active)
COc1cc2c(cc1-c1c(C)noc1C)ncc1[nH]c(=O)n(C(C)c3ccccn3)c12 (stereo not given)	-18.7%	
Cc1nc(NC(=O)N2CCCC2C(N)=O)sc1-c1ccnc(C(C)(C)C(F)(F)F)c1 (stereo not given)		0.685 µM (active)
CNc1nc(Nc2ccc(C(=O)N3CCOCC3)cc2OC)ncc1Cl	0.103%	
Cc1cnc(Nc2ccc(OCCN3CCCC3)cc2)nc1Nc1cccc(S(=O)(=O)NC(C)(C)C)c1		10.9 µM (active)
Cc1cc(SCc2sc(-c3ccc(C(F)(F)F)cc3)nc2C)ccc1OCC(=O)O	-4.3%	
C[C@]12CCC(=O)C=C1[C@@H]1C[C@@H]1[C@H]1[C@@H]3[C@@H]4C[C@@H]4[C@@]4(CCC(=O)O4)[C@@]3(C)CC[C@@H]12	0.284%	
CNC(=O)c1ccccc1Nc1nc(Nc2ccc(N3CCOCC3)cc2OC)ncc1Cl		6.85 µM (active)
COc1cc(N2CCC(N3CCN(C)CC3)CC2)ccc1Nc1ncc(Cl)c(Nc2ccccc2S(=O)(=O)C(C)C)n1		19.3 µM (active)
Oc1cn2c(n1)Nc1ccc(Cl)c(Cl)c1C2	-19.5% [at 19.5 µM]	
COc1cc2c(c(OC)c1OC)-c1ccc(OC)c(=O)cc1[C@@H](NC(C)=O)CC2	20.6% [at 486 µM]	
FC(F)(F)c1ccc(/C=C/c2nc(COc3ccc(CCCCn4ccnn4)cc3)co2)cc1	-6.4%	
COc1cc(N2CCC(N(C)C)CC2)ccc1Nc1ncc(Cl)c(Nc2ccccc2P(C)(C)=O)n1		6.11 µM (active)
CCN1CCN(Cc2ccc(Nc3ncc(F)c(-c4cc(F)c5nc(C)n(C(C)C)c5c4)n3)nc2)CC1	34.5%	
O=c1cc(CN2CCOCC2)occ1OCCCCCSc1ccnc2cc(C(F)(F)F)ccc12	-9.95%	
Cc1nc(Nc2ncc(C(=O)Nc3c(C)cccc3Cl)s2)cc(N2CCN(CCO)CC2)n1		21.7 µM (active)
Cc1ccc(NC(=O)c2ccc(CN3CCN(C)CC3)cc2)cc1Nc1nccc(-c2cccnc2)n1	-17.9%	
CC[C@H](CC#N)OC(=O)N[C@@H](C)c1cccc(NC(=O)Nc2ccc(-c3cnco3)c(OC)c2)c1	-16.4%	
COc1ccc(-c2cc3nccn3c(Nc3ncccc3C(N)=O)n2)cc1OC	25.3%	
COc1ccc(CCC(=O)c2c(O)cc(O[C@@H]3O[C@H](CO)[C@@H](O)[C@H](O)[C@H]3O[C@@H]3O[C@@H](C)[C@H](O)[C@@H](O)[C@H]3O)cc2O)cc1O	6.17%	
CCN(CC)CCNC(=O)c1c(C)[nH]c(/C=C2\C(=O)Nc3ccc(F)cc32)c1C		15.8 µM (active)
COC(C(=O)N1Cc2[nH]nc(NC(=O)c3ccc(N4CCN(C)CC4)cc3)c2C1)c1ccccc1 (stereo not given)	10.3%	
NC(=O)c1ccc2nc(-c3ccc(Oc4ccc(Cl)cc4)cc3)[nH]c2c1	11.9%	
COc1ccc(OC)c(-c2nnc3ccc(-c4ccc(OC)c(O[C@@H]5CCOC5)c4)nn23)c1	-8.13%	
O=C(O)C1(Cc2cccc(Nc3nccs3)n2)CCC(Oc2cccc(Cl)c2F)CC1 (stereo not given)	-4.38%	
Cc1nc(Nc2n[nH]c3c2CN(C(=O)NC(CN(C)C)c2ccccc2)C3(C)C)c2sccc2n1 (stereo not given)		3.06 µM (active)
COc1cccc2cc(-c3nc(C4CCC(C(=O)O)CC4)n4ncnc(N)c34)[nH]c12 (stereo not given)		1.09 µM (active)
